Screens from PubChem.
YB-1 expr inh – inhibitors of YB-1 gene expression, primary screen, cell-based, fluorescence | U2OS, qRT-PCR YB-1 vs CDIP delta delta Cp, 16 h; hits give high values; zero = DMSO, each unit about twofold | 30,000 tested, 0.37% active | delta delta Cp (YB-1 minus CDIP) (test concentration not listed) | AID 434959, 2010;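 active means delta delta Cp rounded down to an integer at or above 3, about 3 SD of DMSO wells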;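 further: higher means less YB-1 transcript or more CDIP transcript relative to DMSO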
U2OS ROS induce – ROS inducers in U2OS cancer cells, primary screen, cell-based, H2DCF-DA fluorescence; U2OS ROS induction; 46,000 tested, 2% active; ROS induction (% of piperlongumine), % at 10 µM; in the data active means ROS induction above about 79%, passing the limit was not always enough
A number is an active result; – = inactive; · = no result shown. The list is not random: actives were taken first. Their share in the collection is about 2.3%.

SMILES | YB-1 expr inh | U2OS ROS induce
CC12CC[C@H]3C(CCC4(O)CC(O)CCC34O)C1(O)CCC2C1=CC(=O)OC1 (stereo partly drawn) | – | –
C[C@@H]1C(=O)O[C@H]2[C@H]1CC[C@@]1(C)C=CC(=O)[C@@]3(C)O[C@@]213 | 4 | –
CC1OC(n2cnc3c(N)ncnc32)C[C@H]1O (stereo partly drawn) | – | –
CCOC(=O)C1(c2ccccc2)CCN(C(=O)c2c(C)oc3ccc(OC)cc23)CC1 | · | 80
COc1ccc2[nH]cc(CCN)c2c1 | – | –
CC(C)C[C@H]1C(=O)N2CCC[C@H]2[C@]2(O)O[C@](NC(=O)[C@@H]3C=C4c5cccc6[nH]cc(c56)C[C@H]4N(C)C3)(C(C)C)C(=O)N12 | – | 120
CCCCCc1cc(O)c2c(c1)OC(C)(C)[C@@H]1CCC(C(=O)O)=CC21 (stereo partly drawn) | – | –
CC[C@H]1CN2CC[C@H]1C[C@H]2[C@H](O)c1ccnc2ccc(OC)cc12 | – | –
CC(N)Cc1c[nH]c2ccc(OCc3cccs3)cc12 (stereo not drawn) | – | 99
CC(=O)OC1CCC2(C)C(CC[C@@H]3[C@@H]2CCC2(C)C(C4=CC(=O)OC4)CCC32O)C1 (stereo partly drawn) | – | –
C[C@@H](CO)NC(=O)C1C=C2c3cccc4[nH]cc(c34)C[C@H]2N(C)C1 (stereo partly drawn) | – | –
C[C@H]1CN([C@@H](C)CO)C(=O)CCCn2cc(nn2)CO[C@@H]1CN(C)C(=O)Oc1ccc2ccccc2c1 | – | 134
O=C1CSC(c2ccccc2Cl)c2cc(Cl)ccc2N1 (stereo not drawn) | – | –
COc1ccc2c(c1OC)C(=O)O[C@H]2[C@H]1c2cc3c(cc2CCN1C)OCO3 | 6.4 | –
C(=NC12CN3CN(CN(C3)C1)C2)c1cccnc1 | · | –
O=c1[nH]c2ccccc2n1C1CCN(CCCC(c2ccc(F)cc2)c2ccc(F)cc2)CC1 | – | –
COc1ccc2c(c1OC)CN1CCc3cc4c(cc3C1C2)OCO4 (stereo not drawn) | – | –
C[C@@H]1CN([C@H](C)CO)C(=O)CCCn2cc(nn2)CO[C@@H]1CN(C)C(=O)Oc1ccc2ccccc2c1 | – | –
